{"source": "ChEMBL document CHEMBL3433997", "about": "“St. Jude Leishmania screening dataset” (2016)"}
{"target": "Glucose transporter (Leishmania mexicana) (UniProt O61059)", "experiment": "ST_JUDE_LEISH: Cytotoxicity at 2uM final concentration against transgenic Leishmania Mexicana promastigotes LmGT2 that are glucose transport deficient and complemented with the L. Mexicana glucose transporter 2. Activity is measured by DNA content using SYBR green in vitro", "format": "functional", "units": {"inhibition": "%"}}
{"smiles": "CC(NC(=O)NC1CCC(CCN2CCCc3ccccc32)CC1)c1cccc2ccccc12", "note": "(stereo not given)", "inhibition": -1.84}
{"smiles": "CCN(CC1CCN(CC2(O)CCOCC2)CC1)c1cc(C)nc(Nc2ccc(Cl)cc2)n1", "inhibition": -0.02}
{"smiles": "CC(C)(C)C1CCC(C(=O)c2ccc3ccccc3c2O)CC1", "note": "(stereo not given)", "inhibition": 0.57}
{"smiles": "O=C(NCc1cccs1)[C@H](Cc1ccccc1)Nc1ccnc(NCCc2ccccc2)n1", "inhibition": -0.38}
{"smiles": "CC(CCCCCC(=O)Nc1ccc(CC(C)NCCc2cccc(Cl)c2)cc1)NCCc1cccc(Cl)c1", "note": "(stereo not given)", "inhibition": 9.83}
{"smiles": "CC(C)CNCc1ccc(-c2cccc(CN(C(=O)NCCc3ccccc3)C3CCN(Cc4ccccc4)CC3)c2)cc1", "inhibition": 8.02}
{"smiles": "O=[N+]([O-])c1ccc(Nc2nc(N/N=C/c3cccc(O)c3)nc(N3CCCC3)n2)cc1", "inhibition": 1.31}
{"smiles": "O=c1cc(NCCCNCc2cc(Br)ccc2F)[nH]c2ccccc12", "inhibition": -6.76}
{"smiles": "N=C(N)c1ccc(Nc2nc(Nc3ccc(-c4ccccc4)cc3)ncc2[N+](=O)[O-])cc1", "inhibition": 3.44}
{"smiles": "CCN(CC)CCN(CCCc1ccc(-c2ccc(C(F)(F)F)cc2)cc1)C(=O)Cn1c(CCc2cccc(F)c2F)nc(=O)c2c1CCC2", "inhibition": 6.62}
{"smiles": "Cc1ccccc1-c1nc2c(CN3CCC(O)(c4ccccc4)CC3)c(O)ccc2[nH]1", "inhibition": 8.8}
{"smiles": "Cc1cc(OCCN2CCCCC2)ccc1NC(=O)c1cccc2c(=O)n(Cc3ccc(Cl)cc3)cnc12", "inhibition": 105}
{"smiles": "Cc1ccc(C2CC(=O)CC(c3ccccn3)C2[N+](=O)[O-])cc1", "note": "(stereo not given)", "inhibition": -0.46}
{"smiles": "CCOc1ccc(C(=O)Nc2cc(Br)c3c(c2)CNCC3)cc1Br", "inhibition": 6.15}
{"smiles": "Cc1nnsc1C(=O)Nc1ccc(-c2cccc(-c3nc4cc(C(F)(F)F)ccc4[nH]3)c2)cc1", "inhibition": 4.55}
{"smiles": "OC(CNCc1ccccc1OCc1ccccc1)c1cccc(Cl)c1", "note": "(stereo not given)", "inhibition": 5.2}
{"smiles": "O=C(Nc1ccc(OC2CCN(Cc3ccc(F)cc3)CC2)c(Cl)c1)c1ccoc1", "inhibition": 3.99}
{"smiles": "CN1CCC[C@@H](Oc2cc3c(cc2Br)CCN3C(=O)Nc2ccc(-c3ccncc3)c(Cl)c2)C1", "inhibition": 0.42}
{"smiles": "c1ccc(Oc2ccc(Nc3ccnc4cc(-c5ccc(CN6CCOCC6)o5)ccc34)cc2)nc1", "inhibition": -0.13}
{"smiles": "Cn1nccc1C(=O)NCCNCc1cccc(-c2cccc(-c3nc4cc(F)ccc4[nH]3)c2)c1", "inhibition": 1.11}
{"smiles": "CC1CN(CC(O)Cn2c3ccc(Br)cc3c3cc(Br)ccc32)CC(C)O1", "note": "(stereo not given)", "inhibition": 3.29}
{"smiles": "O=C(Nc1ccc(CCNCCCc2ccccc2)cc1)Nc1ccc(Cl)c(Cl)c1", "inhibition": -1.86}
{"smiles": "CN(C)c1ccc(CN2CCC(NC(=O)c3ccc(-c4ccccc4F)s3)CC2)cc1", "inhibition": -6.69}
{"smiles": "Cc1cc(-c2ccc(CNCc3ccsc3)cc2)ccc1S(=O)(=O)NCCN1CCCC1", "inhibition": -0.36}
{"smiles": "C=CCN1C(=O)c2[nH]nc(-c3cc(C)c(C)cc3O)c2C1c1cccc(Br)c1", "note": "(stereo not given)", "inhibition": 1.27}
{"smiles": "CC1CCC(NCc2c(O)ccc3ccccc23)CC1", "note": "(stereo not given)", "inhibition": 2.46}
{"smiles": "COc1c(CN2CCCC2)cccc1-c1cc2c(-c3ccc(C(=O)O)c(C(C)C)c3)ccnc2[nH]1", "inhibition": 2.09}
{"smiles": "CCC(C(=O)Nc1cc(=O)[nH]c2nc(-c3ccco3)nn12)c1ccccc1", "note": "(stereo not given)", "inhibition": 1.71}
{"smiles": "O=C(NCCc1ccc(F)cc1)c1ccc(N2CCN(c3ccncc3)CC2)nc1", "inhibition": -4.35}
{"smiles": "CC(C)(CNC(=O)C1CCN(CCOc2ccc(F)c(F)c2)CC1)c1nc(-c2ccc(Cl)c(O)c2)c(-c2ccncc2)[nH]1", "inhibition": 5.08}
{"smiles": "Cc1ccc(O)cc1Nc1ccnc2cc(-c3ccc(CN4CCCCC4)o3)ccc12", "inhibition": 13.8}
{"smiles": "O=C(N[C@H]1CCN(Cc2ccc(OC3CCN(Cc4ccccc4)CC3)c(Cl)c2)C1)c1ccc(Cl)c(Cl)c1", "inhibition": 1.75}
{"smiles": "Cc1cccc(-c2nn(-c3ccccc3)c3[nH]c(=O)c(CN4CCSCC4)cc23)c1", "inhibition": 1.18}
{"smiles": "Cn1nc(-c2cccc(CNCc3ccccc3)c2)c2cnc(NC3CCCC3)nc21", "inhibition": -1.01}
{"smiles": "Cc1cccc2nc(-c3cccc(-c4ccc(CNCc5cccc(N)c5)cc4)c3)[nH]c12", "inhibition": -2.56}
{"smiles": "CC[C@H](C)CNC(=O)c1cncc(-c2cccc(CN(C)C3CCN(C)CC3)c2)c1", "inhibition": 3.37}
{"smiles": "COCCNCc1ncsc1-c1ccc2c(Nc3cc(O)c(Cl)cc3F)ccnc2c1", "inhibition": 1.41}
{"smiles": "Cc1nc(C(=O)N2CCCC[C@H]2CNC(=O)c2ccc(-c3ccc(N4CCCC4=O)cc3C)cc2)c(-c2ccc(F)cc2)s1", "inhibition": 4.58}
{"smiles": "Cc1nc(C)c(-c2ccc(Oc3ccc(Cl)c(Cl)c3)cc2)c(O)c1Cl", "inhibition": 2.1}
{"smiles": "CC(=O)Nc1ccc(C(=O)Nc2ccc(-c3cccc(-c4nc5cccc(C)c5[nH]4)c3)cc2)cn1", "inhibition": -3.28}
